Data from PubChem BioAssay AID1159580 (chemical genetic matrix, 2015).
In all, about 5,500 compounds went through this assay and about 2,000 (36%) were called active. Roughly 18% stayed inconclusive and do not appear here. Cut-off read from the data, not from the text of the source: active = normalized growth mostly below about 0.91 (no sharp cut-off); inconclusive = no clear call, values can overlap the other calls; inactive = mostly above about 0.92. This is one part of the list.

Experiment: chemical genetic growth profiling, strain panel (AID 1159580);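 note: tested at 20 µM; growth read once vehicle control cultures reached saturation at 30 °C; 1 = growth at the plate median or of vehicle wells; lower values mean less growth of the strain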
Conditions: growth OD
[1] = S. cerevisiae deletion strains, locus YDR150W, strain NUM1, hits give low values
[2] = S. cerevisiae deletion strains, locus YMR263W, strain SAP30, hits give low values
[3] = S. cerevisiae deletion strains, locus YMR307W, strain GAS1, hits give low values
[4] = S. cerevisiae deletion strains, locus YPL055C, strain LGE1, hits give low values
[5] = S. cerevisiae deletion strains, locus YPL241C, strain CIN2, hits give low values

Measured: normalized growth

CCCc1c(OCCCCc2nn[nH]n2)ccc(C(C)=O)c1O
inactive: S. cerevisiae deletion strains, locus YAL013W, strain DEP1, hits give low values 1.01 | S. cerevisiae deletion strains, locus YBR021W, strain FUR4, hits give low values 1.03 | S. cerevisiae deletion strains, locus YBR229C, strain ROT2, hits give low values 1.01 | S. cerevisiae deletion strains, locus YCL029C, strain bik1, hits give low values 0.997 | S. cerevisiae deletion strains, locus YDL035C, strain GPR1, hits give low values 1.02 | S. cerevisiae deletion strains, locus YDL074C, strain BRE1, hits give low values 1.06 | S. cerevisiae deletion strains, locus YDL101C, strain DUN1, hits give low values 1.02 | S. cerevisiae deletion strains, locus YDL134C, strain PPH21, hits give low values 1.01 | S. cerevisiae deletion strains, locus YDL185W, strain tfp1, hits give low values 0.968 | S. cerevisiae deletion strains, locus YDL192W, strain arf1, hits give low values 0.995 | S. cerevisiae deletion strains, locus YDR101C, strain arx1, hits give low values 0.991 | [1] 1.01 | S. cerevisiae deletion strains, locus YDR162C, strain NBP2, hits give low values 1.01 | S. cerevisiae deletion strains, locus YDR318W, strain mcm21, hits give low values 0.993 | S. cerevisiae deletion strains, locus YDR388W, hits give low values 0.993 | S. cerevisiae deletion strains, locus YDR502C, strain sam2, hits give low values 1.01 | S. cerevisiae deletion strains, locus YEL061C, strain CIN8, hits give low values 1.01 | S. cerevisiae deletion strains, locus YER110C, hits give low values 0.977 | S. cerevisiae deletion strains, locus YER155C, strain BEM2, hits give low values 1.01 | S. cerevisiae deletion strains, locus YER167W, strain BCK2, hits give low values 1.01 | S. cerevisiae deletion strains, locus YGL078C, strain dbp3, hits give low values 0.996 | S. cerevisiae deletion strains, locus YGL086W, strain mad1, hits give low values 1 | S. cerevisiae deletion strains, locus YGL248W, strain PDE1, hits give low values 1.01 | S. cerevisiae deletion strains, locus YGR078C, strain PAC10, hits give low values 1.01 | S. cerevisiae deletion strains, locus YGR135W, strain pre9, hits give low values 1 | S. cerevisiae deletion strains, locus YGR229C, strain SMI1, hits give low values 1.03 | S. cerevisiae deletion strains, locus YGR252W, strain gcn5, hits give low values 0.934 | S. cerevisiae deletion strains, locus YHR030C, strain SLT2, hits give low values 1.01 | S. cerevisiae deletion strains, locus YHR079C, strain IRE1 (second series), hits give low values 0.992 | S. cerevisiae deletion strains, locus YHR094C, strain hxt1, hits give low values 0.992 | S. cerevisiae deletion strains, locus YHR129C, strain ARP1, hits give low values 1.01 | S. cerevisiae deletion strains, locus YHR200W, strain rpn10, hits give low values 0.987 | S. cerevisiae deletion strains, locus YIL066C, strain RNR3, hits give low values 1.02 | S. cerevisiae deletion strains, locus YIL073C, strain SPO22, hits give low values 1.03 | S. cerevisiae deletion strains, locus YIL125W, strain kgd1, hits give low values 1 | S. cerevisiae deletion strains, locus YIR030C, strain dcg1, hits give low values 0.995 | S. cerevisiae deletion strains, locus YJL095W, strain BCK1, hits give low values 1.02 | S. cerevisiae deletion strains, locus YJL134W, strain LCB3, hits give low values 1.01 | S. cerevisiae deletion strains, locus YJL168C, strain set2, hits give low values 0.993 | S. cerevisiae deletion strains, locus YJL187C, strain SWE1 (second series), hits give low values 1.01 | S. cerevisiae deletion strains, locus YJR043C, strain POL32, hits give low values 0.984 | S. cerevisiae deletion strains, locus YJR075W, strain HOC1, hits give low values 1.02 | S. cerevisiae deletion strains, locus YKL009W, strain mrt4, hits give low values 1.02 | S. cerevisiae deletion strains, locus YKL068W, hits give low values 0.999 | S. cerevisiae deletion strains, locus YKL085W, strain MDH1 (second series), hits give low values 0.999 | S. cerevisiae deletion strains, locus YKL085W, strain MDH1, hits give low values 0.999 | S. cerevisiae deletion strains, locus YKL190W, strain CNB1, hits give low values 1.01 | S. cerevisiae deletion strains, locus YKR001C, strain vps1, hits give low values 0.957 | S. cerevisiae deletion strains, locus YLR039C, strain RIC1, hits give low values 1.05 | S. cerevisiae deletion strains, locus YLR058C, strain SHM2, hits give low values 1.01 | S. cerevisiae deletion strains, locus YLR102C, strain apc9, hits give low values 0.997 | S. cerevisiae deletion strains, locus YLR262C, strain YPT6, hits give low values 1.08 | S. cerevisiae deletion strains, locus YLR268W, strain sec22, hits give low values 0.994 | S. cerevisiae deletion strains, locus YLR330W, strain CHS5, hits give low values 1.01 | S. cerevisiae deletion strains, locus YLR342W, strain FKS1 (second series), hits give low values 0.975 | S. cerevisiae deletion strains, locus YLR371W, strain rom2, hits give low values 0.989 | S. cerevisiae deletion strains, locus YLR418C, strain cdc73, hits give low values 0.984 | S. cerevisiae deletion strains, locus YML016C, strain PPZ1, hits give low values 1.01 | S. cerevisiae deletion strains, locus YML032C, strain rad52, hits give low values 0.995 | S. cerevisiae deletion strains, locus YML124C, strain tub3, hits give low values 0.996 | S. cerevisiae deletion strains, locus YMR078C, strain ctf18, hits give low values 0.994 | S. cerevisiae deletion strains, locus YMR223W, strain ubp8, hits give low values 0.991 | [2] 1.01 | [3] 1.01 | S. cerevisiae deletion strains, locus YNL067W, strain RPL9B, hits give low values 1.01 | S. cerevisiae deletion strains, locus YNL128W, strain TEP1, hits give low values 1.01 | S. cerevisiae deletion strains, locus YNL153C, strain GIM3, hits give low values 1.01 | S. cerevisiae deletion strains, locus YNL233W, strain BNI4, hits give low values 1.01 | S. cerevisiae deletion strains, locus YNL250W, strain rad50, hits give low values 0.996 | S. cerevisiae deletion strains, locus YNL271C, strain bni1, hits give low values 0.997 | S. cerevisiae deletion strains, locus YNL298W, strain CLA4, hits give low values 0.997 | S. cerevisiae deletion strains, locus YNL307C, strain MCK1, hits give low values 0.993 | S. cerevisiae deletion strains, locus YNL322C, strain KRE1, hits give low values 1.01 | S. cerevisiae deletion strains, locus YNR052C, strain pop2, hits give low values 0.981 | S. cerevisiae deletion strains, locus YOL006C, strain TOP1, hits give low values 1.09 | S. cerevisiae deletion strains, locus YOL012C, strain htz1 1.54 | S. cerevisiae deletion strains, locus YOL147C, strain pex11, hits give low values 0.989 | S. cerevisiae deletion strains, locus YOR061W, strain CKA2, hits give low values 1.01 | S. cerevisiae deletion strains, locus YOR069W, strain VPS5, hits give low values 1 | S. cerevisiae deletion strains, locus YOR136W, strain idh2, hits give low values 0.986 | S. cerevisiae deletion strains, locus YOR144C, strain elg1, hits give low values 0.994 | S. cerevisiae deletion strains, locus YOR184W, strain ser1, hits give low values 0.992 | S. cerevisiae deletion strains, locus YOR316C, strain cot1, hits give low values 1 | [4] 1.03 | [5] 1 | S. cerevisiae deletion strains, locus YPR119W, strain clb2, hits give low values 0.992 | S. cerevisiae deletion strains, locus YPR141C, strain kar3, hits give low values 1.01 | S. cerevisiae deletion strains, locus YPR163C, strain tif3, hits give low values 0.986 | S. cerevisiae deletion strains, locus YPR167C, strain met16, hits give low values 0.992 | S. cerevisiae deletion strains, strain wtn01, hits give low values 0.993 | S. cerevisiae strains, strain wild type, hits give low values 1.01

CCC1(O)CC2CN(CCc3c([nH]c4ccccc34)[C@@](C(=O)OC)(c3cc4c(cc3OC)N(C)C3[C@]45CCN4CC=C[C@@](CC)([C@@H](OC(C)=O)[C@]3(O)C(=O)OC)[C@H]45)C2)C1 (some centres undefined)
inactive: S. cerevisiae deletion strains, locus YAL040C, strain CLN3, hits give low values 1 | S. cerevisiae deletion strains, locus YCL061C, strain MRC1 (second series), hits give low values 1 | [1] 1.01 | S. cerevisiae deletion strains, locus YDR363W, strain ESC2, hits give low values 0.993 | S. cerevisiae deletion strains, locus YER002W, strain NOP16, hits give low values 1.06 | [2] 0.996 | [3] 0.985 | S. cerevisiae deletion strains, locus YNL175C, strain NOP13, hits give low values 1.02 | S. cerevisiae deletion strains, locus YNL197C, strain WHI3, hits give low values 1.03 | S. cerevisiae deletion strains, locus YNL224C, strain SQS1, hits give low values 1.04 | S. cerevisiae deletion strains, locus YOR083W, strain WHI5 (second series), hits give low values 1.07 | [4] 1.01 | [5] 0.994
